Screening data: PubChem, National Center for Advancing Translational Sciences (NCATS)
TrxR1 substrate: is turned over as a substrate by rat TrxR1; purified TrxR1 substrate turnover, NADPH consumption readout; 390,000 tested, 0.01% active; AID 588456; Potency, µM (doses to about 114 µM), for the others: at the highest dose activity change, negative = substrate turnover; note: potency is the fitted concentration of half-maximal effect; nearly all actives have a fitted effect of over 50% in size
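Rat TrxR1, dispensed at 90 nM, was prereduced with 400 uM NADPH (final) for 5 min at ~22 deg C, then incubated with compound 15 min before 400 uM selenite. A first-read NADPH fluorescence drop versus no-compound background flagged substrates.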
Eya2 inh: inhibitors of human Eya2 phosphatase activity. recombinant Eya2, OMFP fluorescence dephosphorylation (OMFP is methylfluorescein phosphate). Potency, µM (titrated, usually from 76.9 µM), without a hit: at the top dose activity, negative = inhibition, most hits filed as inhibitors. 330,000 tested, 0.006% active. O00167; note: potency is the fitted concentration of half-maximal effect
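Eya2 protein (added as 0.2 uM solution) was preincubated with compound for 10 min at ambient temperature in 50 mM HEPES pH 7.5, 50 mM NaCl, 5 uM MgCl2, 0.05% BSA, 1 mM DTT. OMFP (added at 50 uM) then reacted 10 min; fluorescence read at 485/525 nm.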
FBPA coupling cs: counter-screen for Giardia aldolase inhibitors: coupling enzyme system. 290,000 tested, 0.67% active. activity change, negative = inhibition, % at 58.2 µM, hits read low. coupling enzyme system counterscreen, AmpLite Red fluorescence. AID 2472; in the data active = activity change below about -30%
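Counterscreen of the coupled detection system alone, without aldolase: glyceraldehyde-3-phosphate coupling enzymes plus AmpLite Red readout. Compounds at 57.5 uM final, 10 min RT preincubation, 20 min RT reaction, fluorescence 525/598 nm.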
TrxR1 inh: inhibitors of rat thioredoxin reductase 1; 390,000 tested, 1% active; recombinant rTrxR1, NADPH fluorescence consumption, selenite substrate; O89049; Potency, µM (titrated, usually from 114 µM), for the others: at the highest dose activity change, negative = inhibition, actives largely listed as inhibitors; AID 588453; note: potency is the fitted concentration of half-maximal effect; nearly all actives have a fitted effect of over 65% in size
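Rat TrxR1 (90 nM in the dispensed reagent) was pre-reduced with 400 uM NADPH for 5 min at room temperature, then incubated with compound for 15 min. After 400 uM selenite was added, NADPH fluorescence (Ex 340/Em 450 nm) was followed for 8 min.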
IDH1 R132H inh: inhibitors of human mutant IDH1 R132H. 390,000 tested, 0.093% active. IDH1-R132H enzyme, NADPH consumption, diaphorase/resazurin fluorescence. O75874. Potency, µM (top dose mostly 76.6 µM), for inactives: top-dose activity change, negative = inhibition, most hits filed as inhibitors; note: potency is the fitted concentration of half-maximal effect; nearly all actives have a fitted effect of over 65% in size
Target sequence (O75874 whole entry R132H, stated change not applied): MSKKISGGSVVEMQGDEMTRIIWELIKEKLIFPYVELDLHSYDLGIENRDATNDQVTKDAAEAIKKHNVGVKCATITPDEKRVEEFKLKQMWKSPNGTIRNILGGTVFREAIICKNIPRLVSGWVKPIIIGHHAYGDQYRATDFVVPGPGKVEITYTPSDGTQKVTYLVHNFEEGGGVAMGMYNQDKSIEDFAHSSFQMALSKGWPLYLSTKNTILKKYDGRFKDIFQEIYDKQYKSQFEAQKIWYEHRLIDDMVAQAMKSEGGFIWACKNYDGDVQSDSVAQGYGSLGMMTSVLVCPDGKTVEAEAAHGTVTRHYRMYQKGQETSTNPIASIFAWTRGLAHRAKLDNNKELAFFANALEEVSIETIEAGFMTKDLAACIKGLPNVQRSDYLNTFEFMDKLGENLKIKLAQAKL
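IDH1-R132H (0.5 ug/mL) preincubated 30 min with compound, then NADPH (0.016 mM) and alpha-KG (2 mM) added; 80 min at RT, pH 7.5. Remaining NADPH coupled via diaphorase/resazurin to fluorescence (540/590 nm); concentration-response curves normalized to no-enzyme control.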
* hit, by the source's call; [ ] = another dose, or the depositor's remark. Most compounds without a hit are left out; they make up all but 1.5% or so of the library. Unless noted, calls come from the whole dose curve; as a rule, active = well fitted curve in the direction sought with a large enough effect; inconclusive = small, poorly fitted or top-dose-only effect, or another doubt; inactive = no such curve, though single readings can be large; an effect the other way counts as inactive or inconclusive. % is set by controls: 0 for no effect and ±100 for the full control effect.

Screening CCC/C=C1\CCCOC(C(=O)NCc2ccc(C)o2)(C(F)(F)F)C1 (centres undefined) returned TrxR1 substrate -1%, FBPA coupling cs -1 and TrxR1 inh inconclusive.
`CCOC(=O)c1ccccc1OCc1cc(C2Nc3ccccc3C(=O)N2c2cccc3ccccc23)ccc1OC` (centres undefined) gave TrxR1 substrate 37% and TrxR1 inh 24%.
`O=C(O)CCc1ccc(-c2cccs2)o1` gave TrxR1 substrate 11%[57.1 µM], Eya2 inh 5%, FBPA coupling cs 3, TrxR1 inh inconclusive and IDH1 R132H inh 1%.
For Cc1nn(-c2ccc(Cl)cc2)c(=O)c2ccccc12 the results were TrxR1 substrate -3%, Eya2 inh -11%, FBPA coupling cs 0, TrxR1 inh 20% and IDH1 R132H inh 1%.
O=C1CCCN1CCCNC(=S)Nc1ccc(Br)cc1Cl was read as TrxR1 substrate 10%[0.0914 µM], Eya2 inh 6%, FBPA coupling cs 1, TrxR1 inh 40µM* and IDH1 R132H inh 2%.
COC(=O)Cn1c(C)nc([N+](=O)[O-])c1Br was read as TrxR1 substrate 9%[57.1 µM], Eya2 inh -2%, FBPA coupling cs 3, TrxR1 inh 16µM* and IDH1 R132H inh 3%.
Screening CC(=O)[C@@H]1[C@H]2[C@H](C(=O)[C@H]3OC[C@@H]2O3)[C@H]2C=Cc3ccccc3N21 returned FBPA coupling cs -17.
`CC(C)Oc1cccc(C(=O)NC(=S)Nc2cccnc2)c1` gave TrxR1 substrate -1%, Eya2 inh 2%, FBPA coupling cs 3, TrxR1 inh 22µM* and IDH1 R132H inh 2%.
Screening NC(=O)CSc1oc(-c2ccco2)nc1S(=O)(=O)c1ccccc1 returned TrxR1 substrate 4%, Eya2 inh 4%, FBPA coupling cs 4, TrxR1 inh 40µM* and IDH1 R132H inh -2%.
CNc1ccc(Br)cc(C(=O)/C=C/c2ccc3c(c2)OCO3)c1=O was read as TrxR1 substrate -10%, Eya2 inh 10%, FBPA coupling cs -28, TrxR1 inh 14µM* and IDH1 R132H inh 13%.
Screening CC(=O)Nc1ccc(NC(=O)CCn2c(=S)oc3ccccc32)cc1 returned TrxR1 substrate -1%, Eya2 inh 5%, FBPA coupling cs -1, TrxR1 inh 12% and IDH1 R132H inh -11%.
For CC(=O)N/C(=C/c1ccccc1)c1sc2ccccc2[n+]1CCCCI the results were TrxR1 substrate -5% and TrxR1 inh 45µM*.
Screening CCOc1ccc(C2C(C#N)=C(N)SC(N)=C2C#N)c(OCC)c1 returned TrxR1 substrate -7%, Eya2 inh 15%, FBPA coupling cs -37*, TrxR1 inh inconclusive and IDH1 R132H inh -1%.
CCCCCC(=O)N(O)C1CC(=O)N(c2ccccc2)C1=O (centres undefined) was read as TrxR1 substrate -21%[57.1 µM], Eya2 inh -9%, FBPA coupling cs 6, TrxR1 inh 3.5µM* and IDH1 R132H inh 5%.
`O=C(COc1cccnc1[N+](=O)[O-])c1ccc(Cl)s1` gave TrxR1 substrate -5%, Eya2 inh 3%, FBPA coupling cs -30, TrxR1 inh 25µM* and IDH1 R132H inh 5%.
`CCOc1ccc2nc(N3C(=O)C(O)=C(C(=O)c4ccco4)C3c3ccco3)sc2c1` (centres undefined) gave TrxR1 substrate -8%, Eya2 inh -8%, TrxR1 inh -23% and IDH1 R132H inh 0%.
For Cc1ccc(/C=C/C(=O)OCC(=O)NC(C)c2ccccc2)o1 (centres undefined) the results were TrxR1 substrate -8%, Eya2 inh -13%, TrxR1 inh 50µM* and IDH1 R132H inh 7%.
For O=[N+]([O-])c1ccc2nc(CO)[nH]c2c1 the results were TrxR1 substrate 1% and TrxR1 inh -2%.
Screening CCCCN(C)c1nc(-c2ccco2)c2c(c1C#N)CC(C)(C)OC2 returned TrxR1 substrate -4%, Eya2 inh 0%, FBPA coupling cs 4, TrxR1 inh 3.5µM* and IDH1 R132H inh 7%.
COc1ccc(Cl)cc1N(C)c1nc(N2CCN(S(=O)(=O)c3ccc(C)cc3)CC2)c2ccccc2n1 was read as TrxR1 substrate 35% and TrxR1 inh 27%.
For COc1ccc(CN(C(=O)/C=C/c2ccco2)C2CCS(=O)(=O)C2)cc1 (centres undefined) the results were TrxR1 substrate 13%[11.4 µM], Eya2 inh 17%, FBPA coupling cs 3, TrxR1 inh -87% and IDH1 R132H inh -1%.
`N[C@H](C(=O)O)[C@H](Cc1ccccc1)C(=O)O` gave TrxR1 substrate 9%[57.1 µM], Eya2 inh 0% and TrxR1 inh 8%[57.1 µM].
`CC(=O)Nc1ccc(NC(=S)NC(=O)/C=C/c2ccco2)cc1` gave TrxR1 substrate 2%, Eya2 inh -4%, FBPA coupling cs -1, TrxR1 inh 40µM* and IDH1 R132H inh 0%.
Screening COc1cc(C2Nc3cccc4cccc(c34)N2)ccc1OC(C)=O returned TrxR1 substrate 1%, Eya2 inh 3%, FBPA coupling cs -18, TrxR1 inh 10µM* and IDH1 R132H inh 8%.
`CCOc1ccccc1N/C(=C(/C(Cl)=C(Cl)Cl)[N+](=O)[O-])n1cncn1` gave TrxR1 substrate -14%, Eya2 inh -2%, FBPA coupling cs -4, TrxR1 inh 22µM* and IDH1 R132H inh 5%.
Screening Nc1ncnc2oc(-c3ccoc3)c(-c3ccco3)c12 returned TrxR1 substrate 25% and TrxR1 inh 50µM*.
For CCCS(=O)(=O)c1c(S(=O)(=O)CCC)c2c(N)cccn2c1C(=O)OC the results were TrxR1 substrate -4%, Eya2 inh 1%, FBPA coupling cs -12, TrxR1 inh 7.9µM* and IDH1 R132H inh -9%.
CCOC(=O)N1CCN(C(=O)CCC(=O)c2ccc(OCC)cc2)CC1 was read as TrxR1 substrate 2%, Eya2 inh -2%, FBPA coupling cs 0, TrxR1 inh 11% and IDH1 R132H inh -3%.
Screening COc1ccc(-n2c(NC(=O)c3ccco3)c(C#N)c3nc4ccccc4nc32)cc1 returned TrxR1 substrate 19%[57.1 µM], Eya2 inh 7%, FBPA coupling cs -52*, TrxR1 inh -44% and IDH1 R132H inh 5%.
For COc1cc(OC)c(NC(C)C(=O)NCc2ccccc2)cc1Cl (centres undefined) the results were TrxR1 substrate 7%, Eya2 inh -18%, FBPA coupling cs -50*, TrxR1 inh 27%[57.1 µM] and IDH1 R132H inh 8%.
`CSC(SC)=C(C#N)C(=O)c1ccccc1` gave TrxR1 substrate 4%[57.1 µM], Eya2 inh -7%, FBPA coupling cs -3, TrxR1 inh 18µM* and IDH1 R132H inh 0%.
`COCCNC(=O)C(c1ccc(C)o1)N(C(=O)c1snc(C(N)=O)c1N)c1ccc(C)cc1` (centres undefined) gave TrxR1 substrate 14%, Eya2 inh 6%, FBPA coupling cs 3, TrxR1 inh 4% and IDH1 R132H inh -9%.
